VP16 counter – Gal4-VP16 reporter inhibition counter-screen; AID 2546; Drosophila S2 Gal4-VP16 UAS-luciferase, luminescence, 20 h; Potency, µM (series often up to 53.6 µM), for the others: at the highest dose activity, negative = inhibition, most hits filed as inhibitors; 310,000 compounds, 3.5% hits;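 also: Gal4-VP16 expression switched on by copper sulfate through the metallothionein promoter; nearly all actives have a fitted effect of over 50% in size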
TDP1 cell CPT – growth inhibition of DT40 Tdp1-/-;hTDP1 cells with camptothecin (screen for TDP1 inhibitors); Potency, µM (titrated, usually from 46.2 µM), for inactives: at the highest dose activity change, negative = growth inhibition, usual class: inhibitors; chicken DT40 Tdp1-/-;hTDP1 cells + 20 nM CPT, ATP luminescence, 48 h; 420,000 compounds, 12% hits; also: nearly all actives have a fitted effect of over 55% in size
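Chicken DT40 Tdp1-/- cells complemented with human TDP1, 400 cells/well, exposed to compounds plus 20 nM camptothecin for at least 48 h at 37 C; viability read as ATP content by CellTiter-Glo luminescence.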
TDP1 block – blocks human tyrosyl-DNA phosphodiesterase 1. recombinant TDP1, AlphaScreen DNA substrate cleavage. Potency, µM (titrated, usually from 130 µM), without a hit: top-dose activity change, negative = inhibition, usual class: inhibitors. 350,000 compounds, 0.28% hits; also: nearly all actives have a fitted effect of over 40% in size
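Recombinant human Tdp1 (E. coli-expressed, 1 nM final) preincubated with compounds 15 min at room temperature, then 5'-biotin/3'-phosphotyrosine-FITC DNA substrate (15 nM final) added for 5 min. AlphaScreen beads (10 ug/ml final) added 10 min; cleavage lowers signal.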
RORg inh – ROR gamma (mouse) transcription inhibition; Potency, µM (highest dose often 53.6 µM), for the others: at the highest dose activity change, negative = inhibition, most hits filed as inhibitors; AID 2551; 310,000 compounds, 5.4% hits; Drosophila S2 Gal4-RORgamma UAS-luciferase reporter, 20 h; P51450; also: nearly all actives have a fitted effect of over 60% in size
Target sequence (P51450 whole entry, looked up, the tested form may be a part): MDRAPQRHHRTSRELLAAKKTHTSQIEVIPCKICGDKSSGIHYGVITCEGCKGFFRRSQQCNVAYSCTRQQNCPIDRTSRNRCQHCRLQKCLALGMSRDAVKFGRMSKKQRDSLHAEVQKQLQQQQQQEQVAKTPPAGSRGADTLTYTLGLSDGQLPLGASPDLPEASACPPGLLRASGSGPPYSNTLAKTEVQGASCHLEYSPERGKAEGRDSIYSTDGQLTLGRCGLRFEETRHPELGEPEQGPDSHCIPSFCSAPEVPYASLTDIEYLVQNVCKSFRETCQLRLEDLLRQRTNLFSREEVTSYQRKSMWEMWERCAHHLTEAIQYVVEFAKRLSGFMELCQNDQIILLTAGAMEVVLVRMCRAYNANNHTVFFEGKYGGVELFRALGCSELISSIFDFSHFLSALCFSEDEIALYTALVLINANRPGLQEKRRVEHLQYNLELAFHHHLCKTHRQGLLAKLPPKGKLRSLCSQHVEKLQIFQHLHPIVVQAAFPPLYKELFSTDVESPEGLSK
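Drosophila S2 cells stably expressing Gal4-DBD/mouse RORγ fusion under metallothionein promoter plus UAS-luciferase; compound 1 h, then 700 uM CuSO4 induction for 20 h at ambient temperature; inhibition read as reduced luminescence.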
DT40 TDP1 no CPT – qHTS for Inhibitors of human tyrosyl-DNA phosphodiesterase 1 (TDP1): qHTS in cells in absence of CPT; DT40 Tdp1-/- hTDP1 cells, no CPT, ATP luminescence, 48 h; Potency, µM (top dose mostly 46.2 µM), for inactives: top-dose activity change, negative = growth inhibition, usual class: inhibitors; 420,000 compounds, 15% hits; AID 686978, 2013; also: nearly all actives have a fitted effect of over 55% in size
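Stably hTDP1-transfected Tdp1-null chicken DT40 cells were treated with library compounds minus camptothecin and grown for at least 48 hr at 37 °C, after which cellular ATP was quantified by luminescence.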
* marks the source's active call; other numbers are inactive results; u = inconclusive; x = not tested or not shown; [ ] = dose if it differs, or a comment. Sampled rows, rich in hits. Any-hit rate of the full collection: about 19%. Calls follow the shape of the dose curve; as a rule, active = well fitted curve in the direction sought with a large enough effect; inconclusive = small, poorly fitted or top-dose-only effect, or another doubt; inactive = no such curve, though single readings can be large; an effect the other way counts as inactive or inconclusive. % is scaled to controls: 0 for no effect and ±100 for the full control effect; potency is read from the fitted curve at half-maximal effect.

SMILES	VP16 counter	TDP1 cell CPT	TDP1 block	RORg inh	DT40 TDP1 no CPT
O=C(NCCCCc1ccccc1)C12CN(Cc3ccccc3)CC1C(c1ccc([N+](=O)[O-])cc1)=NO2 (centres undefined)	-7%	u	12%	u	u
Cc1ccc(CCNc2nc3ccccc3c3nc(-c4ccccc4)nn23)cc1	x	u	-1%	x	u
COc1ccc(CCNC(=O)C2CCCN2C(=O)Nc2ccc(C)cc2)cc1OC (centres undefined)	4%	2%	x	8%	13%
O=c1cc(CO)oc(C(Nc2ccccn2)c2ccccc2Cl)c1O (centres undefined)	6%	-2%	-2%	-28%	-17%
CCCn1c(=N)n(CC(=O)c2ccc([N+](=O)[O-])cc2)c2ccccc21	-8%	u	-2%	1.6µM*	23µM*
O=C(NNC(=O)c1ccc(O)cc1O)c1ccc(-c2ccccc2)cc1	-7%	u	x	-34%	u
Cc1nnc(SCCn2c(Br)nc3c2c(=O)[nH]c(=O)n3C)s1	-4%	-11%	1%	-2%	-18%
COc1ccccc1NC(=O)c1cc(-c2ccc(C)o2)nc2ccccc12	-8%	u	5%[0.0935 µM]	36%	u
CCOc1ccccc1NC(=O)C(CC(C)C)NC(=O)C1CCC(C)CC1 (centres undefined)	-7%	18µM*	0%	-2%	u
O=C(C1CC1)N1CCc2cc(S(=O)(=O)NCc3ccccc3)ccc21	-14%	23µM*	1%	u	u
COc1ccc(/C=C/C(=O)Nc2ccc(C)c(S(=O)(=O)N3CCOCC3)c2)cc1	x	u	-4%	x	18µM*
Cc1ccc(-n2c(=O)cc(N3CC(C)CC(C)C3)[nH]c2=O)cc1 (centres undefined)	-5%	2%	7%	6%	-3%
COc1ccc(CCNC(=O)c2ccccc2NC(=O)CN2CCN(c3ccccc3O)CC2)cc1	x	u	3%	x	10µM*
CCc1nc2ccc(C(=O)NCCc3ccccn3)cn2c1N(C)Cc1nccs1	x	u	x	x	16µM*
CCOC(=O)c1c(NC(=O)Cc2cccs2)sc(C(=O)NC2CCCCC2)c1C	-6%	u	0%	0%	16µM*
COc1ccc(Cl)cc1NC(=O)CC1S/C(=N/N=C2CCCCCC2)NC1=O (centres undefined)	5µM*	u	1%	3.5µM*	u
CC(C)Cc1cc(C(=O)N2CCCC(C(=O)c3cc(F)ccc3F)C2)no1 (centres undefined)	5%	1%	0%	7%	-24%
COc1ccccc1CCNC(=O)C(=O)NCC1OCCN1S(=O)(=O)c1cccs1 (centres undefined)	5%	2%	x	7%	u
O=C(/C=C/c1cc2ccccc2o1)c1ccccc1O	-8%	-6%	8%	41%	u
Cc1c(CCOC(=O)c2ccc([N+](=O)[O-])cc2)sc[n+]1CC(=O)c1ccccc1	7%	-23%	7%	0%	u
Cc1ccc(CCNC(=O)c2ccc(CNS(=O)(=O)c3ccccc3)cc2)cc1	x	6.5µM*	-2%	x	5.8µM*
Cc1nc2c(O)cccc2cc1CO	u	-4%	0%	10µM*	4%
Cc1ccc2cc3cc(C(=O)N4CC(C)CC(C)C4)oc3nc2c1 (centres undefined)	u	u	1%[56.1 µM]	u	23µM*
Cn1c(=O)c2c(nc(SCCN3CCCCC3)n2Cc2ccc(Cl)cc2)n(C)c1=O	9%	-25%	2%	26%	u
Cc1ccc(NC(=O)c2ncn(CC(=O)N3CCN(c4ccccn4)CC3)n2)cc1C	x	u	0%[56.1 µM]	x	u
SMILES	VP16 counter	TDP1 cell CPT	TDP1 block	RORg inh	DT40 TDP1 no CPT
CCc1ccccc1NC(=O)Cn1nnc(C(=O)NCc2cccs2)c1N	0%	3.7µM*	-1%	1%	3.3µM*
CCOC(=O)c1c(C)oc2nc(C)nc(NCC3CCN(Cc4ccc(F)cc4)CC3)c12	x	-29%	2%	x	u
Cc1ccc(CNc2ncnc3cc(Cl)ccc23)cc1	u	26µM*	x	17%	18µM*
CCOc1ccc(Cl)cc1S(=O)(=O)n1cnc2ccccc21	8%	6.3µM*	7%	2%	4.5µM*
Cc1c(/C=N/NC(=O)c2sc3ccccc3c2Cl)cnn1C	11µM*	u	8%	2µM*	u
O=C(c1cccc([N+](=O)[O-])c1)N1CCN(Cc2ccc3c(c2)OCO3)CC1	0%	3%	6%	-1%	-1%
C(=N\NC1=Nc2cccc3cccc1c23)/c1ccccc1	u	7%	8%	2.2µM*	u
CCCC(=O)Nc1c(-c2cccs2)c(=O)c2ccccc2n1CC	-5%	x	-4%	13%	x
CCc1nc2ccc(C(=O)NCCc3c[nH]c4ccccc34)cn2c1N(C)Cc1nccn1C	x	u	x	x	-64%
CCOc1ccc(OCC(=O)Nc2nccs2)cc1	-14%[10 µM]	-2%	0%	13µM*	0%
CCCCn1c(CCCNC(=O)c2ccco2)nc2ccccc21	-3%	u	4%	14%	15µM*
CCN1CCc2c(sc(-n3cccc3)c2C(C)NC(=O)Nc2ccc(C(=O)OC)cc2)C1 (centres undefined)	x	18µM*	7%	x	18µM*
CCn1c(=O)c(CCC(=O)NCCN2CCOCC2)c(C)c2c(C)nn(-c3ccccc3)c21	-20%	21µM*	5%	-38%	u
O=C(/C=C/c1nc2ccccc2s1)N1CCCCCC1	-18%	-1%	2%	0%	u
COCCCn1c(=O)/c(=C\c2ccc(OC(F)F)c(OC)c2)s/c1=C(/C#N)C(N)=O	-1%	u	x	17%	u
CCN1CCC(C(N)=O)CC1	0%	-12%	-7%	-38%	1%
COc1ccc(-c2cc(C(F)(F)F)nc(-n3ccnc3C)n2)cc1	u	u	1%	11µM*	21µM*
Cc1cc(CNC(=O)C2(C(F)(F)F)CC(CCCO)CCCO2)nn1C (centres undefined)	-2%	-2%	8%	39%	-5%
Cc1cc(-c2cc(-c3ccc(Cl)cc3)nc(N)c2C#N)co1	-24%	8.2µM*	-4%	-34%	21µM*
CN(C)/C=N/C(=S)Nc1ccc(Cl)cc1	-10%[10 µM]	-12%	3%	6.3µM*	u
Cc1[nH]nc2c1C(c1ccc(F)cc1)C(C#N)=C(N)O2 (centres undefined)	-5%	-1%	0%	30%	3%
NC(Cc1ccc(C(F)(F)F)cc1)c1csc(Nc2cnccn2)n1 (centres undefined)	x	6.5µM*	x	x	5.8µM*
COc1ccc(NC(=S)N2CCN(Cc3ccc(C)cc3)CC2)cc1	-4%	-27%	5%	u	-25%
O=[N+]([O-])c1cccc(S(=O)(=O)NCCOc2cccc3cccnc23)c1	5%	u	2%	-25%	u
CCN(CCNC(=O)C1CCN(Cc2nc(-c3ccc(Cl)cc3)oc2C)CC1)c1ccccc1	u	23µM*	10%	u	18µM*
Cc1cc2ncc(-c3ccccc3)nc2cc1C	u	-13%	-12%	u	u

Screens (PubChem)
